IL-1B inflam inh – qHTS for Inhibitors of Inflammasome Signaling: IL-1-beta AlphaLISA Primary Screen | THP-1 LPS/ATP IL-1B secretion, AlphaLISA, 16 h; hits give low values | activity change, % at 57.5 µM | 360,000 tested, 4.7% active | AID 743279, 2014; in the data active means activity change below about -50%; inconclusive means mostly about -30% to -49%
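Secreted IL-1B measured by AlphaLISA bead assay after 16 h compound exposure of THP-1 cells; compounds (final up to 57.5 uM) added 1 h before LPS (250 ng/mL) and ATP (1.25 mM) stimulation; lower signal means less secretion.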
TDP1 cell CPT – qHTS for Inhibitors of human tyrosyl-DNA phosphodiesterase 1 (TDP1): qHTS in cells in presence of CPT | chicken DT40 Tdp1-/-;hTDP1 cells + 20 nM CPT, ATP luminescence, 48 h | Potency, µM (top dose mostly 46.2 µM), hits mostly inhibitors | 420,000 tested, 12% active | AID 686979, 2013; further: nearly all actives have a fitted effect of over 55% in size
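Chicken DT40 Tdp1-/- cells stably complemented with human TDP1 were seeded at 400 cells/well in medium containing 20 nM camptothecin, exposed to pin-transferred compounds, and grown at 37 °C for at least 48 hr. Viability was read as ATP luminescence.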
DT40 TDP1 no CPT – qHTS for Inhibitors of human tyrosyl-DNA phosphodiesterase 1 (TDP1): qHTS in cells in absence of CPT. 420,000 tested, 15% active. Potency, µM (highest dose often 46.2 µM), hits mostly inhibitors. DT40 Tdp1-/- hTDP1 cells, no CPT, ATP luminescence, 48 h; further: nearly all actives have a fitted effect of over 55% in size
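Luminescent ATP content (CellTiter-Glo) served as the growth readout. Knockout chicken DT40 cells expressing human TDP1 were exposed to compounds without camptothecin for a minimum 48 hr at 37 °C.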
TGFb SMAD3 inh – qHTS for Inhibitors of TGF-b; HepG2 CAGA-GFP TGF-b/SMAD3 reporter, GFP fluorescence, 18 h; TGF-beta stimulated, 500 pg/mL final; Potency, µM (top dose mostly 46.1 µM), hits mostly inhibitors; 410,000 tested, 1.2% active; AID 588855, 2011; further: nearly all actives have a fitted effect of over 65% in size
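Read-out: total well GFP (ex488/em500-530) summed from mean per-cell fluorescence. Cells: HEPG2 CAGA-GFP, 1% FBS DMEM, 18 h at 37 degrees C with 500 pg/mL final TGF-beta. Unstimulated wells served as the full-inhibition control; stimulated DMSO wells = 0%.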
HepG2 viability – qHTS for Inhibitors of TGF-b: Cytotox Counterscreen | HepG2 CAGA-GFP viability, ATP luminescence, 18 h | Potency, µM (highest dose often 46.1 µM), hits mostly cytotoxic | 410,000 tested, 0.76% active | AID 588856, 2011
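HepG2 CAGA-GFP cells (1000/well, DMEM with 1% FBS) received compound, then TGF-beta at 500 pg/mL final, and were incubated 18 hours at 37 degrees C. Viability was read by CellTiter-Glo luminescence. Media-only wells were set as complete cell-killing and DMSO as no toxicity.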
TDP1 block – qHTS Assay for Inhibitors of Tyrosyl-DNA Phosphodiesterase (TDP1) | recombinant TDP1, AlphaScreen DNA substrate cleavage | Potency, µM (highest dose often 130 µM), hits mostly inhibitors | 350,000 tested, 0.28% active | AID 485290, 2010; further: nearly all actives have a fitted effect of over 40% in size
Target sequence (Q9NUW8 whole entry, looked up): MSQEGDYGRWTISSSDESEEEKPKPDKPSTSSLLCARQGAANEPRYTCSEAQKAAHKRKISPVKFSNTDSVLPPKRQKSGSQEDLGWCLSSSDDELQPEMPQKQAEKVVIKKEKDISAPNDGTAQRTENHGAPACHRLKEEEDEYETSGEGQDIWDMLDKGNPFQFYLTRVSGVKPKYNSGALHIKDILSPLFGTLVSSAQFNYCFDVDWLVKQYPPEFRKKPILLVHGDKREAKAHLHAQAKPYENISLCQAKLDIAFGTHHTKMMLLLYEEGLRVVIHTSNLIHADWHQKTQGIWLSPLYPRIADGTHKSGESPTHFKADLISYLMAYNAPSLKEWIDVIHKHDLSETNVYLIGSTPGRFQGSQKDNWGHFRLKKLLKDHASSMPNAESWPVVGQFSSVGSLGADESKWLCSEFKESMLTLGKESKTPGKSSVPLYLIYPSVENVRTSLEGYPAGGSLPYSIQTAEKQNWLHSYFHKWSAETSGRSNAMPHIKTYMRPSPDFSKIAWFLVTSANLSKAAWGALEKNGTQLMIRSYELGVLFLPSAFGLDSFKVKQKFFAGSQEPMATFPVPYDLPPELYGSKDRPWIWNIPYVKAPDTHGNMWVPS
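Tdp1 1 nM final; 15 min RT w/ cpd; substrate 15 nM, 5 min; beads 10 ug/ml, 10 min; AlphaScreen read. Neg ctrl: no enzyme.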
Numbers stand for hits; - = inactive; ? = inconclusive; . = no result given. Hits are enriched below; roughly 19% of the tested compounds scored in any of these assays. Unless noted, the call rests on the fitted dose curve; in most records, active means well fitted curve in the direction sought with a large enough effect; inconclusive means small, poorly fitted or top-dose-only effect, or another doubt; inactive means no such curve, though single readings can be large; an effect the other way counts as inactive or inconclusive.

SMILES	IL-1B inflam inh	TDP1 cell CPT	DT40 TDP1 no CPT	TGFb SMAD3 inh	HepG2 viability	TDP1 block
Cc1ccc2cc3c(ccc4ccccc43)c3c2c1CC3	.	?	?	.	.	-
CN1C(=O)c2ccccc2Sc2ccc(C(=O)N3CCC4(CC3)OCCO4)cc21	-	-	-	-	-	-
OC1CCC(Nc2ccn3nc(-c4cccc(OCc5ccccc5)c4)cc3n2)CC1 (stereo not drawn)	-	?	?	-	-	.
COc1cc2c(c(OC)c1OC)-c1ccc(C(=O)O)cc1[C@@H](NC(C)=O)CC2	.	.	.	-	-	.
CCc1ccc(NC(=O)c2ccc(F)c(S(=O)(=O)N3CCc4ccccc4C3)c2)cc1	.	?	21µM	-	-	-
O=C(O)CCCCCCNC1c2ccccc2CCc2ccccc21	.	-	-	.	.	.
CC(C)(C)c1nc(N2CCN(C(=O)c3ccco3)CC2)c2nnn(Cc3ccccc3Cl)c2n1	-	?	20.6µM	?	-	-
COc1cccc(CN2CCN(Cc3cccc(F)c3)CC2)c1	-	-	-	-	-	.
CC(CNC(=O)CCS(=O)(=O)c1ccc2c(c1)oc(=O)n2C)c1ccccc1 (stereo not drawn)	-	-	-	?	-	-
C/C(O)=C1\C(=O)[C@@H]2[C@H]3c4c[nH]c5cccc(c45)C[C@H]3C(C)(C)N2C1=O	.	10.5µM	8.31µM	.	.	-
COc1cccc(Oc2coc3cc(OC(=O)N(C)C)ccc3c2=O)c1	-	?	?	-	-	.
O=C(C[C@@H]1NCCC[C@H]1O)Cn1cnc2cc(Br)c(Cl)cc2c1=O	.	-	-	.	.	.
Cc1ccc(-c2nn3c(=O)cc(CN4CCN(C(=O)COc5ccc(C)c(C)c5)CC4)nc3s2)cc1	.	?	?	-	-	-
C=C[C@H]1CN2CC[C@H]1C[C@H]2c1[nH]c2ccccc2c1CCO	.	-	-	.	.	-
COc1ccc(C(=O)C2CCCN(Cc3ccccn3)C2)c(OC)c1 (stereo not drawn)	-	20.6µM	14.6µM	-	-	-
OC[P+](CO)(CO)CO	.	.	.	.	.	-
C=CCN1C(=O)C2(C(C(=O)OC)=C(N)Oc3c2c(=O)oc2ccccc32)c2ccccc21 (stereo not drawn)	.	?	?	-	-	-
CC(=O)Nc1ccc(S(=O)(=O)N(C)CCOCc2ccccc2)cc1	-	23.1µM	18.4µM	-	-	-
Cn1c(=O)oc2cc(S(=O)(=O)Nc3cccc(F)c3)ccc21	-	-	-	-	-	-
CN(C)C(=O)Oc1ccc(Cl)c2cccnc12	-	-	-	-	-	-
Cc1ccc(-c2nc(S(=O)(=O)c3ccc(C)cc3)c(SCC(=O)Nc3ccc(F)cc3)o2)cc1	.	16.4µM	23.1µM	-	-	-
Cc1ccc(-c2noc(=O)n2CC(=O)Nc2ccc(S(=O)(=O)NC3CC3)cc2)cc1	-	?	?	-	-	-
Cn1c(=O)oc2cc(S(=O)(=O)N3CCCc4ccccc43)ccc21	-	4.1µM	5.8µM	-	-	-
C=CC[C@@H](CC(=O)N(CCO)Cc1ccccc1)C(=O)NC[C@@H](OC(=O)[C@@H](CC=C)CC(=O)OC(C)(C)C)c1ccccc1	?	?	?	-	-	-
O=C1CN=C(c2cccs2)c2c(sc3c2CCCC3)N1	-	16µM	?	-	-	-
SMILES	IL-1B inflam inh	TDP1 cell CPT	DT40 TDP1 no CPT	TGFb SMAD3 inh	HepG2 viability	TDP1 block
Cc1c(C(=O)N2CCC3(CC2)OCCO3)oc2ccccc12	-	-	-	-	-	-
N[C@@H](CCP(=O)(O)O)C(=O)O	.	-	-	.	.	-
CC(=O)C1=C(O)C2C3c4c[nH]c5cccc(c45)CC3C(C)(C)N2C1=O (stereo not drawn)	.	10.3µM	7.31µM	.	.	-
Cc1ccc(NC(=O)CN2C(=O)CN=C(c3ccccc3)c3cc(Cl)ccc32)cc1	-66	?	?	?	-	-
CC(=O)C1=C(O)[C@@H]2[C@@H]3c4c[nH]c5cccc(c45)C[C@@H]3C(C)(C)N2C1=O	.	6.68µM	4.22µM	.	.	-
CCN(CC)C(=O)c1ccc(NC(=O)c2cccc(S(=O)(=O)N3CCN(C)CC3)c2)cc1	-	-	-	-	-	-
Clc1ccc(C(c2ccccc2Cl)C(Cl)(Cl)Cl)cc1 (stereo not drawn)	.	.	.	.	.	-
Cc1cccc(N2CCN(C(=O)CCNS(=O)(=O)c3ccc4c(c3)oc(=O)n4C)CC2)c1C	-67	?	16µM	-	-	-
CN(C)c1ccc(NC(=O)CN2C(=O)CN=C(c3ccccc3)c3cc(Cl)ccc32)cc1	-62	?	?	-	-	-
CNCCc1ccc(O)c(O)c1	-	8.2µM	5.2µM	?	-	-
O=C(Nc1cccc(Br)c1)Oc1cccc2cccnc12	-	5.2µM	3.3µM	?	2.8µM	.
CC(C)CN1CC2(CCN(C(=O)c3ccncc3)CC2)C1	.	-	-	.	.	.
COc1cccc(-c2nn3c(=O)cc(CN4CCN(C(=O)COc5ccccc5C)CC4)nc3s2)c1	.	?	23µM	-	-	-
C=CC[C@H](CC(=O)N(CCO)Cc1ccccc1)C(=O)NC[C@H](OC(=O)[C@@H](CC=C)CC(=O)OC(C)(C)C)c1ccccc1	-71	21µM	23µM	?	-	-
O=c1nc(/C=C/c2ccc(Cl)cc2Cl)cc(C(F)(F)F)[nH]1	-87.4	-	?	15.8µM	11.2µM	-
COc1ccc(N2C(=O)CC(N3CCC(n4c(=O)[nH]c5ccccc54)CC3)C2=O)cc1 (stereo not drawn)	-	?	?	-	-	-
C=C1[C@@H]2CC[C@H]3[C@@]4(C)C[C@@H](O[C@@H]5O[C@H](CO)[C@H](OS(=O)(=O)O)[C@@H](OS(=O)(=O)O)[C@@H]5OC(=O)CC(C)C)C[C@@H](C(=O)O)[C@H]4CC[C@@]3(C2)[C@H]1O	.	.	.	.	.	-
Cn1c(=O)oc2cc(S(=O)(=O)N3CCC(C(=O)N4CC=C(c5ccccc5)CC4)CC3)ccc21	-	23µM	12µM	-	-	-
O=C(c1ccc2c(c1)N(Cc1c(F)cccc1Cl)C(=O)c1ccccc1S2)N1CCC2(CC1)OCCO2	.	?	23.1µM	-	-	-
CCN(CC)c1ccc2c(cc1=O)[C@@H](NC)CCc1cc(OC)c(OC)c(OC)c1-2	-	1.16µM	1.16µM	?	-	.
COc1cccc(O)c1CN1CCCC(C(=O)c2ccccc2SC)C1 (stereo not drawn)	-	16.4µM	18.4µM	?	-	-
O=C(c1csnn1)N1CCC[C@@]2(CCN(Cc3ccncc3)C2)C1	.	-	-	.	.	.

Screening data (PubChem)
